Source: PubChem BioAssay (Tox21)
A number with no mark means an inactive call. Active and inactive are the calls of the source. Calls come from the whole dose curve; as a rule, active = well fitted curve in the direction sought with a large enough effect in the repeat runs; inconclusive = weak or mixed curves; inactive = flat fitted curve, though single readings scatter.

Experiment: qHTS assay to test for compound auto fluorescence at 460 nm (blue) in HEK293 cells (AID 720678)
Conditions: blue autofluorescence 405/460 nm; series mostly up to 91.3 µM; fluorescence, % of triamterene: at the top concentration
In short: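 Intrinsic compound fluorescence is recorded in live HEK293 cultures after overnight incubation at 37C, 5% CO2, using excitation 405 nm and emission 460 nm. Values are referenced to triamterene.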
% is set by controls: 0 for no effect and ±100 for the full control effect.

Structure (SMILES) | fluorescence, % of triamterene | outcome
CCOC(=O)C(C)(C)C | 0.0467% | –
CCCCC(CC)C(=O)OC(C)C (centres undefined) | -0.0505% | –
CCCCC[Si](OCC)(OCC)OCC | 0.0472% | –
CCCCC(=O)N(C)C | 0.422% | –
C[CH2][Ge]([Cl])([CH2]C)[CH2]C | -0.0545% [at 95.7 µM] | –
Cc1nc([N+](=O)[O-])cn1-c1ccc([N+](=O)[O-])cc1 | -0.0324% [at 46 µM] | –
Cc1cccc(Nc2ccncc2S(=O)(=O)NC(=O)NC(C)C)c1 | 0.173% [at 18.6 µM] | –
N#CCCOCCOCCC#N | 0.0026% | –
CC(C)COC(=O)CCCCC(=O)OCC(C)C | 0.0046% | –
CCc1nccnc1C | 0.173% | –
Cc1ncc([N+](=O)[O-])n1CC(O)CCl (centres undefined) | -0.195% [at 18.6 µM] | –
CCOc1ccc(NC(=O)OC(C)C)cc1OCC | 0.242% | –
COc1cccc2sc(N)nc12 | -0.0557% | –
C[C@H](CCC(=O)O)[C@H]1CC[C@H]2[C@@H]3[C@H](O)C[C@@H]4C[C@H](O)CC[C@]4(C)[C@H]3C[C@H](O)[C@]12C | – | inactive
NCCc1ccn[nH]1 | -0.006% [at 18.6 µM] | –
O=P(O)(O)OCC(O)CO (centres undefined) | -0.151% [at 46 µM] | –
CCC1Nc2cc(Cl)c(S(N)(=O)=O)cc2S(=O)(=O)N1 (centres undefined) | 0.152% [at 46 µM] | –
O=C(/C=C/c1ccccc1)NCCO | -0.0215% [at 46 µM] | –
CCC(C)N (centres undefined) | -0.0261% | –
CNC(=O)C(c1ccccc1)c1ccccc1 | 0.12% | –
CCCOCCOCCOCCO | 0.223% | –
O=[Si]=O | 0.158% | –
C=CCOc1c(Br)cc(C(C)(C)c2cc(Br)c(OCC=C)c(Br)c2)cc1Br | 0.0525% [at 46 µM] | –
CCCCOC(=O)[C@@H](C)Oc1ccc(Oc2ccc(C(F)(F)F)cn2)cc1 | 0.291% | –
